# In PubChem BioAssay:
# Where “and” joins values, the source holds several entries; their conditions need not be identical. Equal entries are not always repeated. Inconclusive results are not listed. For part of these data: Entries with a potency or affinity are not part of this list. Calls of active or inactive are those of the source. Unless noted, no rule for the calls is given here.
# Assays:
# [1] = system: Aerobactin synthetase IucA (Klebsiella pneumoniae hvKP1); test: IucA enzyme inhibition, primary screen, biochemical, Spectrum library (AID 1346200); details: malachite green pyrophosphate, A620, at 8 µM, stronger effect = lower value;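 also: 100% = wells without compound and 0% = wells lacking enzyme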
# [2] = system: Aerobactin synthetase IucA (Klebsiella pneumoniae, hypervirulent); test: biochemical IucA inhibition screen of LOPAC library by absorbance (AID 1346212); details: IucA enzyme assay, absorbance (OD) readout; stronger effect = lower value;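 tested at 8 µM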;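 also: 100% = no compound wells and 0% = no enzyme wells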
# [3] = blockers of polyQ-driven CASP3 activation – cell-based (AID 1583); details: polyglutamine-induced caspase-3 activation, cell assay; stronger effect = higher value;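 tested at 10 µM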
# [4] = yeast 75Q aggregation reduction – 75Q-TubU reporter (AID 1593); details: Yeast 75Q polyglutamine aggregation reporter
# [5] = restoration of touch response, mutant HTT neurons – whole organism, C. elegans mechanosensory neurons, N-terminal huntingtin (AID 1599); details: C. elegans polyQ-huntingtin mechanosensory neurons, stronger effect = higher value
# [6] = blockers of cytochrome c efflux from mitochondria – biochemical, purified mitochondria (AID 1603); details: stronger effect = lower value;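 also: mouse liver mitochondria challenged with calcium chloride; signal normalized to the plate average as 100%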
# [7] = polyglutamine aggregate formation blockers (AID 1604); details: polyglutamine-induced protein aggregation inhibition assay; stronger effect = higher value; tested at 2.5 µM
# [8] = glutamate transport activators, MN-1 cells, MN-1 cell line (AID 1612); details: MN-1 motor neuron cells, stronger effect = higher value;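 also: tested at 1 µM final; 0% = mean of DMSO vehicle wells on each plate; positive means more glutamate uptake than control and negative means less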
# [9] = GFP-Q80 aggregate reduction, neuronal-like cells, cell-based, NGF-treated PC12, GFPQ80 (AID 1614); details: PC12 NGF-treated GFP-polyQ80 inclusion reduction;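 also: lower means fewer inclusions and 0 means no inclusions at all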
# [10] = 75Q-TubH aggregate inhibition, S. cerevisiae, yeast (AID 1616); details: S. cerevisiae 75Q-TubH polyglutamine aggregation suppression; stronger effect = higher value
# [11] = compounds altering circadian rhythm period length – cell-based, LOPAC library, luminescence reporter (AID 2774); details: circadian reporter cells, at 7 µM, actives lie on both sides;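 also: values are relative to mean of DMSO wells on each plate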
# [12] = system: Hepatitis C virus NS3 helicase; test: blockers of NS3h binding to ssDNA – biochemical, fluorescence polarization, LOPAC1280 library, primary screen (AID 687035; in the data active = inhibition above about 37%); details: Purified HCV NS3 helicase, Cy5-dT15 ssDNA binding fluorescence polarization; stronger effect = higher value; concentration not given here
# [13] = compounds altering Cy5-DNA-NS3h complex signal – biochemical, LOPAC1280, artefact control for HCV NS3 helicase inhibitor project (AID 687037); details: Cy5-DNA-NS3h complex fluorescence interference counterscreen
# [14] = viability loss with induced miR-34 in A549 – imaging, A549 dox-inducible miR-34, nuclei and caspase counts, primary screen (AID 1347080;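 active = compounds whose cell count with miR-34 switched on is under 0.7 times the count with it off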); details: A549 miR-34 inducible, Hoechst nuclei count, 48 h
# [15] = galactose survival enhancers in mitochondrial complex I cybrids – cell-based, galactose medium, ATP luminescence, primary screen (AID 1645843;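 active = z-score of at least 1.8 in each of two replicates, scored against plate mean and spread of sample wells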;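 also: positive z means more ATP and so rescue of galactose-driven cybrid death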); details: complex I mutant cybrid cells, 72 h, stronger effect = higher value
# [16] = MELAS cybrid and Rieske KO viability enhancers – cell-based, MELAS cybrids, Rieske KO mouse fibroblasts, CellTiter-Glo, primary screen (AID 1508586;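 active = mean z-score across replicates of 1.96 or higher in either the MELAS or the Rieske mutant cell line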;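 also: z relative to plate mean and SD of compound and empty wells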); details: low glucose
# [17] = molecular target: Huntingtin (Homo sapiens) (UniProt P42858); test: mutant huntingtin aggregation blockers – QA1, dose response (AID 1584); details: in vitro mutant huntingtin aggregation assay; confirmation test; at 10 µM; stronger effect = lower value
# Chain of Huntingtin (Homo sapiens) (P42858 whole entry, looked up): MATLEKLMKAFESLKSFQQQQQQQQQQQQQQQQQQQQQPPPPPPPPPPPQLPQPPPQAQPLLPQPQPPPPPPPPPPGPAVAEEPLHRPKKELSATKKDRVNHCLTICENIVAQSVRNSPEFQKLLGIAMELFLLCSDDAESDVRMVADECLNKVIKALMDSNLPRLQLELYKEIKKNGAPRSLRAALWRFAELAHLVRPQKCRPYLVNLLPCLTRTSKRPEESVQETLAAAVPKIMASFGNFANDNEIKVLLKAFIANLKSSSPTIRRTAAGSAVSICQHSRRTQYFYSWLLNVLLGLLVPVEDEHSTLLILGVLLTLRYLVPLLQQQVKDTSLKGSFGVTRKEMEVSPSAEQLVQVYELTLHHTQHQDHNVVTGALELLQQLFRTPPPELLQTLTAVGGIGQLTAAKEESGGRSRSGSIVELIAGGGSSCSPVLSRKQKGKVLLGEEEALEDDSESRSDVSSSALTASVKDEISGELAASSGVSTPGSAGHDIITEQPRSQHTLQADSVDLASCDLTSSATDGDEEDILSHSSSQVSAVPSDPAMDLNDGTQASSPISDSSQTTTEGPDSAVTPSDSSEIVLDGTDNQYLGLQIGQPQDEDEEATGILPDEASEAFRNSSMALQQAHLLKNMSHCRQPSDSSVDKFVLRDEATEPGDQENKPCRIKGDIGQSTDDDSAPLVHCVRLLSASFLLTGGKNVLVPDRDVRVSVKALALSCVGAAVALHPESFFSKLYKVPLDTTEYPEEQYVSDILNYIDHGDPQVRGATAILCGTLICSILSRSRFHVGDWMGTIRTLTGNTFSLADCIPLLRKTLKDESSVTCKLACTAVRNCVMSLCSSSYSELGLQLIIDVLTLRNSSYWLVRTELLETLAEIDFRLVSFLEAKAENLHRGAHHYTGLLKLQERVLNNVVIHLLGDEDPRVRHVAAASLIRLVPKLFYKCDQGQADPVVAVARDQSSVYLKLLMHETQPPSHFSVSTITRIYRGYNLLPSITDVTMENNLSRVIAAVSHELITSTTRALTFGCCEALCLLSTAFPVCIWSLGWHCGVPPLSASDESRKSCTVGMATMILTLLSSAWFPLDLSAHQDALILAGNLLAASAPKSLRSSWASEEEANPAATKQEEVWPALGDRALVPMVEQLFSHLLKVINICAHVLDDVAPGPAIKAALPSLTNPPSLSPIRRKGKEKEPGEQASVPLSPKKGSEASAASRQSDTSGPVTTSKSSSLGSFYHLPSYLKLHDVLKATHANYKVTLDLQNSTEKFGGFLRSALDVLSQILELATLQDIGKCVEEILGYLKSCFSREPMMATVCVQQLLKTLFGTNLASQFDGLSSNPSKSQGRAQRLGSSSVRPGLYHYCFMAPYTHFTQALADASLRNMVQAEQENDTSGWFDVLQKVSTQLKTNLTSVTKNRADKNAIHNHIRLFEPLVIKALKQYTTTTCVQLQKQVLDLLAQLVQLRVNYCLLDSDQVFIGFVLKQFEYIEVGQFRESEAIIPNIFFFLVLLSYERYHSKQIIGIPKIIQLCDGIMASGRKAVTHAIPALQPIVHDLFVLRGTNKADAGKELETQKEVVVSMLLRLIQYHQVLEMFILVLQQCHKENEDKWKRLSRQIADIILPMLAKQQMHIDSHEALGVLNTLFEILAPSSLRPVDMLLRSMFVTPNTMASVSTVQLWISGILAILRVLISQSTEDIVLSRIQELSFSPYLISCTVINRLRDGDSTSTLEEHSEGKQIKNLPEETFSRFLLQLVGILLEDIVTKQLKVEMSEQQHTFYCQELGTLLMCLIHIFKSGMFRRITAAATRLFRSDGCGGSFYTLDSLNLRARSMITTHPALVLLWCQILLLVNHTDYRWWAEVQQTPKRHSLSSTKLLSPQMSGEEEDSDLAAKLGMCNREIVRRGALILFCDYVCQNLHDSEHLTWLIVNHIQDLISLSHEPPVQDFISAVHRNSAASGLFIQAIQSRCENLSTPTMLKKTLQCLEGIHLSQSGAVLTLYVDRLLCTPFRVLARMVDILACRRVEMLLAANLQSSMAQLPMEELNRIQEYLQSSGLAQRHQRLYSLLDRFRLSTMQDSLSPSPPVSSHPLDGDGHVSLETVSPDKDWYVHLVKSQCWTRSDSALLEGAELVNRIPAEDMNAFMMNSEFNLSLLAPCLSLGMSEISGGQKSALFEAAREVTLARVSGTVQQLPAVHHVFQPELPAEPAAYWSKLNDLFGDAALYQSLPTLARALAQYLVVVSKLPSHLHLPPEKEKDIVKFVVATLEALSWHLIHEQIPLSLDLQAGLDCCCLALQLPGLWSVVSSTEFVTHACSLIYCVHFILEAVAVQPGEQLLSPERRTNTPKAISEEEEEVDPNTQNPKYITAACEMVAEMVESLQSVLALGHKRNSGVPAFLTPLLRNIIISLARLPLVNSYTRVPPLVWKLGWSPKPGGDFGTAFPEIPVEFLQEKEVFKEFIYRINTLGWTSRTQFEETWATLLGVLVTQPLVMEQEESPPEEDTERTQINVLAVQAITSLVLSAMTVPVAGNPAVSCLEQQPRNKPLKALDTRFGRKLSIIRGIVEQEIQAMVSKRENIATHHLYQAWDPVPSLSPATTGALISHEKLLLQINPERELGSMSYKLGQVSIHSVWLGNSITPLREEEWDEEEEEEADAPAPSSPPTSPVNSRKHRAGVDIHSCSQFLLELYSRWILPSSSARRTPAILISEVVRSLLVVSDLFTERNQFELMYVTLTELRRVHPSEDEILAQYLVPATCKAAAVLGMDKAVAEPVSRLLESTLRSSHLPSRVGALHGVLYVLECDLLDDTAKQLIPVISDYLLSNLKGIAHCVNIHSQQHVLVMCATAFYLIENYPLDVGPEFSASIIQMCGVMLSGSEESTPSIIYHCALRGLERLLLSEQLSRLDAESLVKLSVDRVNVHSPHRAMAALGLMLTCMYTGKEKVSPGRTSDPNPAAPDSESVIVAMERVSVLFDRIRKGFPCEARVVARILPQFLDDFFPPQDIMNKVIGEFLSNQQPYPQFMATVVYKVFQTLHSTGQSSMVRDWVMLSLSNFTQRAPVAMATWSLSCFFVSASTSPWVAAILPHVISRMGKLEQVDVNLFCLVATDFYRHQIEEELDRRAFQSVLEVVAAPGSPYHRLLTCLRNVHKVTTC
# [18] = measured here: relative caspase fold change +Dox/-Dox
# [19] = measured here: total cells with miR-34 induction, stronger effect = lower value
# [20] = measured here: total cells without miR-34 induction
smiles,measurement,setting,value
CN(C)CCCN1c2ccccc2CCc2ccc(Cl)cc21,activity remaining,[1],111% (inactive)
same,remaining activity,[2],117% (inactive)
CCN(CC)CCOC(=O)c1ccc(N)cc1,activity remaining,[1],105% (inactive)
same,remaining activity,[2],106% (inactive)
Cc1cn([C@H]2C[C@H](N=[N+]=[N-])[C@@H](CO)O2)c(=O)[nH]c1=O,activity remaining,[1],114% (inactive)
same,remaining activity,[2],117% (inactive)
COc1cc([C@@H]2c3cc4c(cc3[C@H](O)[C@H]3COC(=O)[C@H]23)OCO4)cc(OC)c1OC,inhibition,[3],-31.7%
same,score,[4],0.81
same,rescue above control,[5],-13.8
same,cytochrome c release ratio,[6],1.06
same,inhibition of aggregation,[7],58.9%
same,glutamate uptake change,[8],21.3%
same,inclusion score,[9],2
same,aggregation suppression score,[10],0.784
same,activity remaining,[1],102% (inactive)
same,remaining activity,[2],124% (inactive)
COc1ccc(CN(CCN(C)C)c2ccccn2)cc1,activity remaining,[1],118% (inactive)
same,remaining activity,[2],112% (inactive)
NC(=NCc1ccccc1)NC(=O)c1nc(Cl)c(N)nc1N,activity remaining,[1],78.3% (inactive)
same,remaining activity,[2],94.8% (inactive)
NC(N)=NC(N)=Nc1ccccc1,activity remaining,[1],123% (inactive)
same,remaining activity,[2],101% (inactive)
NC[C@H](O)c1ccc(O)c(O)c1,activity remaining,[1],107% (inactive)
same,remaining activity,[2],118% (inactive)
OCCN(CCO)c1nc(N2CCCCC2)c2nc(N(CCO)CCO)nc(N3CCCCC3)c2n1,activity remaining,[1],89.5% (inactive)
same,remaining activity,[2],92.9% (inactive)
Clc1ccc(C(c2ccccc2Cl)C(Cl)Cl)cc1 (stereo not drawn),activity remaining,[1],92.7% (inactive)
same,remaining activity,[2],111% (inactive)
CN1C(=O)CC[C@H]1c1cccnc1,activity remaining,[1],101% (inactive)
same,remaining activity,[2],122% (inactive)
CC1OC1P(=O)(O)O (stereo not drawn),period change,[11],-0.1 h (inactive)
same,inhibition,[12],-2% (inactive)
same,fluorescence ratio (interference),[13],1 (inactive)
same,activity remaining,[1],94.8% (inactive)
same,remaining activity,[2],105% (inactive)
same,fold change,[14]; stronger effect = lower value,1.08 (inactive) and 0.849 (inactive)
same,fold change,[14]; [18],1.1 and 5.83
same,cell count,[14]; [19],10700 and 11000
same,cell count,[14]; [20],9890 and 12900
same,z-score,[15],0.665 (inactive)
COC(=O)C1=C(C)NC(C)=C(C(=O)OCCN(C)Cc2ccccc2)C1c1cccc([N+](=O)[O-])c1 (stereo not drawn),activity remaining,[1],107% (inactive)
same,remaining activity,[2],109% (inactive)
CCn1cc(C(=O)O)c(=O)c2ccc(C)nc21,period change,[11],-0.11 h (inactive)
same,inhibition,[12],-5% (inactive)
same,fluorescence ratio (interference),[13],1 (inactive)
same,activity remaining,[1],117% (inactive)
same,remaining activity,[2],122% (inactive)
same,z-score,"[16]; MELAS cybrid survival, CellTiter-Glo 48 h, stronger effect = higher value",-0.303 (inactive) and 0.479 (inactive)
same,z-score,"[16]; Rieske KO mouse fibroblast survival, CellTiter-Glo 72 h",0.386 and -0.565
same,z-score,[15],0.725 (inactive) and 0.425 (inactive)
Cc1ccc(/C(=C\CN2CCCC2)c2ccccn2)cc1,activity remaining,[1],103% (inactive)
same,remaining activity,[2],121% (inactive)
COC(=O)[C@H]1[C@H]2C[C@H]3c4[nH]c5ccccc5c4CCN3C[C@H]2CC[C@@H]1O,activity remaining,[1],107% (inactive)
same,remaining activity,[2],95.4% (inactive)
C=C[C@H]1CN2CC[C@H]1C[C@@H]2[C@@H](O)c1ccnc2ccc(OC)cc12,activity remaining,[1],98.9% (inactive)
same,remaining activity,[2],115% (inactive)
COc1ccc2cc([C@H](C)C(=O)O)ccc2c1,activity remaining,[1],101% (inactive)
same,remaining activity,[2],91.4% (inactive)
CC(=O)N[C@@H](CS)C(=O)O,activity remaining,[1],110% (inactive)
same,remaining activity,[2],108% (inactive)
C[n+]1cc2c3c(ccc2c2ccc4cc5c(cc4c21)OCO5)OCO3,inhibition,[3],89.4%
same,aggregation ratio,[17],0.44
same,score,[4],0.8
same,rescue above control,[5],-18
same,cytochrome c release ratio,[6],1.22
same,inhibition of aggregation,[7],-2.89%
same,glutamate uptake change,[8],-11.9%
same,aggregation suppression score,[10],0.576
same,activity remaining,[1],97.5% (inactive)
same,remaining activity,[2],102% (inactive)
Cc1c(OCC(F)(F)F)ccnc1CS(=O)c1nc2ccccc2[nH]1 (stereo not drawn),activity remaining,[1],121% (inactive)
same,remaining activity,[2],111% (inactive)
C[C@H](CS)C(=O)N1CCC[C@H]1C(=O)O,activity remaining,[1],99.1% (inactive)
same,remaining activity,[2],99.3% (inactive)
O=C(O)c1cc(=O)c2ccccc2[nH]1,activity remaining,[1],113% (inactive)
same,remaining activity,[2],109% (inactive)
O=C(O)c1cc2cc(Cc3cccnc3)ccc2o1,activity remaining,[1],121% (inactive)
same,remaining activity,[2],104% (inactive)
CCN(Cc1ccncc1)C(=O)C(CO)c1ccccc1 (stereo not drawn),activity remaining,[1],98.9% (inactive)
same,remaining activity,[2],98.9% (inactive)
N[C@@H](CC(=O)N1CCn2c(nnc2C(F)(F)F)C1)Cc1cc(F)c(F)cc1F,activity remaining,[1],110% (inactive)
same,fold change,"[14]; stronger effect = lower value, cell number ratio, induced over uninduced",0.907 (inactive)
same,fold change,[14]; [18],5.09
same,cell count,[14]; [19],11900
same,cell count,[14]; [20],13100
CN(C)C(=O)Oc1ccc[n+](C)c1,activity remaining,[1],93.4% (inactive)
same,remaining activity,[2],91.3% (inactive)
CCCCCCCCCCCCCC(=O)O[C@@H]1[C@@H](C)[C@@]2(O)[C@@H](C=C(CO)C[C@]3(O)C(=O)C(C)=C[C@@H]23)[C@@H]2C(C)(C)[C@]12OC(C)=O,activity remaining,[1],115% (inactive)
same,remaining activity,[2],75.1% (inactive)
same,fold change,[14]; stronger effect = lower value,0.96 (inactive)
same,fold change,[14]; [18],1.01
same,cell count,[14]; [19],240
same,cell count,[14]; [20],250
